From the antibiotic and cytotoxicity screens of Wong et al. (2023)
About 500 (1.3%) of roughly 39,000 compounds were called active. Shown is part of a subset that was picked to be rich in actives.

The compounds below were run on S. aureus RN4220 (assay: growth inhibition call (relative growth <= 0.2)). Conditions: 50 µM.

| SMILES | growth inhibition call |
| --- | --- |
| C[C@@H]1CN([C@@H](C)CO)S(=O)(=O)c2ccc(C#Cc3ccccc3)cc2O[C@H]1CN(C)C(=O)CN(C)C | inactive |
| CC(C)[C@H]1CC[C@@H](C)C[C@@H]1NC(=O)c1cccc2ccccc12 | inactive |
| COc1ccc(S(=O)(=O)Nc2ccc3c(c2)C(=O)N([C@H](C)CO)C[C@@H](C)[C@@H](CN(C)C(=O)C2CCCCC2)OCCCC[C@@H](C)O3)cc1 | inactive |
| CC(=O)OC[C@H]1O[C@H](n2ccc(=O)[nH]c2=O)[C@@H](OC(C)=O)[C@@H]1OC(C)=O | inactive |
| Cc1noc(C)c1S(=O)(=O)N(C)C[C@H]1OCCCC[C@@H](C)Oc2ccc(NS(C)(=O)=O)cc2C(=O)N([C@@H](C)CO)C[C@H]1C | inactive |
| CC1(C)C(=O)NCCN1C(=O)Cc1ccccc1 | inactive |
| NCc1nnnn1-c1ccccc1 | inactive |
| C[C@@H]1CN([C@@H](C)CO)C(=O)CCCn2nncc2CO[C@@H]1CN(C)C(=O)Nc1ccc(C(F)(F)F)cc1 | inactive |
| O=S(=O)(O)c1cc(O)ccc1O | inactive |
| COc1cccc(NC(=O)N2C[C@H](O)COC[C@@H]3O[C@H](CC(=O)NCCCN4CCOCC4)CC[C@H]32)c1 | inactive |
| C[C@H]1CCCCO[C@H](CN(C)S(=O)(=O)c2ccc(Cl)cc2)[C@@H](C)CN([C@@H](C)CO)C(=O)c2cc(NC(=O)Nc3ccc4c(c3)OCO4)ccc2O1 | inactive |
| C[C@H]1CN([C@@H](C)CO)C(=O)c2cc(C#Cc3ccc(F)cc3)cnc2O[C@@H]1CN(C)CC1CCOCC1 | inactive |
| C[C@@H]1CCCCO[C@H](CN(C)C(=O)Nc2ccc(C(F)(F)F)cc2)[C@H](C)CN([C@H](C)CO)C(=O)c2cc(NS(=O)(=O)c3cn(C)cn3)ccc2O1 | inactive |
| COc1cc(C(C)=O)ccc1O | inactive |
| C[C@H](CO)N1C[C@H](C)[C@@H](CN(C)Cc2ccccc2C(F)(F)F)OCc2ccccc2-c2ccccc2C1=O | active |
| COCC(=O)Nc1ccc2c(c1)C(=O)N(C)[C@@H]1CC[C@@H](CC(=O)N3CCc4ccccc4C3)O[C@H]1CO2 | inactive |
| O=C(C[C@@H]1CC[C@@H]2[C@H](COC[C@@H](O)CN2C(=O)c2ccncc2)O1)NCc1ccc(-c2ccccc2)cc1 | inactive |
| O=C(NCCN1CCOCC1)C(=O)NC[C@H]1OCCN1S(=O)(=O)c1ccc(F)cc1 | inactive |
| COc1cccc2c1C(=O)c1c(O)c3c(c(O)c1C2=O)C[C@@](O)(C(C)=O)C[C@@H]3O[C@H]1C[C@H](N)[C@H](O)[C@H](C)O1 | active |
| C[C@H](CO)N1C[C@H](C)[C@H](CN(C)S(=O)(=O)c2ccccc2)Oc2ccc(NS(C)(=O)=O)cc2C1=O | inactive |
| C[C@@H](NS(=O)(=O)c1cccc(F)c1)C(=O)O | inactive |

| SMILES | growth inhibition call |
| --- | --- |
| COc1ccc(NC(=O)Nc2ccc3c(c2)C(=O)N([C@@H](C)CO)C[C@H](C)[C@H](CN(C)C(=O)c2ccccc2)OCCCC[C@@H](C)O3)cc1 | inactive |
| CC1(C)SC2C(NC(=O)C(C(=O)[O-])c3ccccc3)C(=O)N2C1C(=O)[O-].[Na+].[Na+] (stereo not drawn) | active |
| OC[C@H]1COc2ccccc2O1 | inactive |
| NS(=O)(=O)c1ccc(Cl)cc1[N+](=O)[O-] | inactive |
| Oc1c(Cl)cc(Cl)c(Cl)c1Cc1c(O)c(Cl)cc(Cl)c1Cl | inactive |
| O=C(c1ccccc1F)N1CCNCC1 | inactive |
| Cc1noc(C)c1NC(=O)N(C)C[C@H]1Oc2ccc(NS(=O)(=O)c3c(C)noc3C)cc2CC(=O)N([C@H](C)CO)C[C@H]1C | inactive |
| COc1cccc(S(=O)(=O)N2C[C@@H](O)COC[C@@H]3O[C@@H](CC(=O)N4CCN(c5ccccc5)CC4)CC[C@H]32)c1 | inactive |
| C[C@@H]1CN([C@@H](C)CO)C(=O)Cc2cc(NC(=O)Cn3cnnn3)ccc2O[C@H]1CN(C)S(=O)(=O)c1ccc(Cl)cc1 | inactive |
| C[C@@H]1CCCCO[C@@H](CN(C)S(=O)(=O)c2cn(C)cn2)[C@@H](C)CN([C@H](C)CO)C(=O)c2cc(NS(=O)(=O)c3cn(C)cn3)ccc2O1 | inactive |
| CO[C@H]1/C=C\O[C@@]2(C)Oc3c(C)c(O)c4c(O)c(c(/C=N/N=C/N5CCCCC5)c(O)c4c3C2=O)NC(=O)/C(C)=C\C=C/[C@H](C)[C@H](O)[C@@H](C)[C@@H](O)[C@@H](C)[C@H](OC(C)=O)[C@@H]1C | active |
| C[C@@H]1CN([C@@H](C)CO)C(=O)c2ccccc2-c2ccccc2CO[C@H]1CN(C)Cc1ccccc1C(F)(F)F | active |
| O=C1O[C@H](c2ccccc2)[C@H](c2ccccc2)N2[C@H]1[C@@H](C(=O)N1CCCCCCC1)[C@]1(C(=O)Nc3ccc(C#CC4=CCCCC4)cc31)[C@H]2c1ccc(O)cc1 | inactive |
| C[C@@H]1CN([C@@H](C)CO)C(=O)Cc2cc(NC(=O)c3ccncc3)ccc2O[C@H]1CN(C)S(=O)(=O)c1ccc(Cl)cc1 | inactive |
| Cc1noc(C)c1NC(=O)Nc1ccc2c(c1)C(=O)N([C@@H](C)CO)C[C@@H](C)[C@H](CN(C)C(=O)Nc1ccc(F)cc1)OCCCC[C@@H](C)O2 | inactive |
| COC1(NC(=O)C(C(=O)[O-])c2ccc(O)cc2)C(=O)N2C(C(=O)[O-])=C(CSc3nnnn3C)COC21.[Na+].[Na+] (stereo not drawn) | active |
| COc1c(C)cc(-c2cc3c(c(CCc4ccccc4)n2)[Si](C(C)C)(C(C)C)O[C@H]3c2ccccc2)cc1C | active |
| O=C(Nc1ccc(Br)cc1)c1ccc(N2C(=O)c3ccc(C(=O)Nc4ccc(Br)cc4)cc3C2=O)cc1 | inactive |
| C[C@@H]1CN([C@@H](C)CO)C(=O)Cc2cc(NS(=O)(=O)c3cccs3)ccc2O[C@H]1CN(C)S(C)(=O)=O | inactive |
| CON=C(C(=O)NC1C(=O)N2C(C(=O)O)=C(C[N+]3(C)CCCC3)CSC12)c1csc(N)n1.[Cl-] (stereo not drawn) | active |
| OCc1ncc[nH]1 | inactive |

| SMILES | growth inhibition call |
| --- | --- |
| C[C@@H]1CCCCO[C@@H](CN(C)C(=O)C2CCCCC2)[C@H](C)CN([C@@H](C)CO)C(=O)c2cc(NC(=O)Nc3cccc4ccccc34)ccc2O1 | inactive |
| Nc1cc(=O)[nH]c(=O)n1Cc1ccccc1 | inactive |
| COc1ccc(S(=O)(=O)N(C)C[C@@H]2Oc3ccc(NS(=O)(=O)c4cccs4)cc3CC(=O)N([C@@H](C)CO)C[C@H]2C)cc1 | inactive |
| COc1ccc(S(=O)(=O)Nc2ccc3c(c2)C(=O)N([C@H](C)CO)C[C@H](C)[C@@H](CN(C)C(=O)CCC(F)(F)F)OCCCC[C@@H](C)O3)cc1 | inactive |
| O=c1[nH]cccc1F | inactive |
| C/C=C/c1ccc2c(c1)O[C@H](CN(C)Cc1ccc(C(=O)O)cc1)[C@@H](C)CN([C@H](C)CO)S2(=O)=O | inactive |
| C[C@@H]1CN([C@H](C)CO)C(=O)c2cc(NC(=O)C3CC3)ccc2O[C@@H]1CN(C)Cc1ccc(-c2ccccc2)cc1 | inactive |
| COCC#Cc1ccc2c(c1)O[C@H](CN(C)S(=O)(=O)c1ccc(C)cc1)[C@H](C)CN([C@@H](C)CO)S2(=O)=O | inactive |
| COc1ccc(/C=C/CN2CCC(C(=O)N[C@@H](c3ccc(-c4ccccc4)cc3)c3cnccn3)CC2)cc1 | active |
| C[C@H]1CN([C@@H](C)CO)C(=O)Cc2cc(NS(=O)(=O)c3cn(C)cn3)ccc2O[C@@H]1CN(C)C(=O)Nc1ccc2c(c1)OCO2 | inactive |
| C[C@@H]1CN([C@H](C)CO)S(=O)(=O)c2ccc(C#Cc3ccccc3)cc2O[C@@H]1CN(C)C(=O)CN(C)C | active |
| Cc1ccccc1S(=O)(=O)N1[C@@H]2c3cccc(=O)n3C[C@H]1[C@H](CO)[C@H]2C(=O)N1CCOCC1 | inactive |
| CNC[C@@H]1OCCCC[C@H](C)Oc2ccc(NC(=O)Nc3ccc(C(F)(F)F)cc3)cc2C(=O)N([C@H](C)CO)C[C@@H]1C | inactive |
| O=C1OC(CN2CCOCC2)CN1N=Cc1ccc([N+](=O)[O-])o1 (stereo not drawn) | active |
| CNC1C(O)C(OC2C(N)CC(N)C(OC3OC(CN)=CCC3N)C2O)OCC1(C)O.O=S(=O)(O)O (stereo not drawn) | active |
| C[C@@H]1CCCCO[C@H](CN(C)C(=O)Nc2ccccc2)[C@H](C)CN([C@H](C)CO)C(=O)c2cc(NS(=O)(=O)c3ccc(Cl)cc3)ccc2O1 | inactive |
| C[C@@H]1CN([C@H](C)CO)C(=O)c2cc(NC(=O)Nc3ccc(C(F)(F)F)cc3)ccc2O[C@@H]1CN(C)CC1CCCCC1 | inactive |
| COc1ccc(S(=O)(=O)N(C)C[C@H]2Oc3ccc(NC(=O)C4CC4)cc3C(=O)N([C@@H](C)CO)C[C@@H]2C)cc1 | inactive |
| OCCC[C@@H](O)c1ccc(OCCO)cc1 | inactive |
| CC1COC2=C1C(=O)C(=O)c1c2ccc2c1CCCC2(C)C (stereo not drawn) | active |
| COc1ccc2c3c(n(c2c1)C)[C@H](CO)N(Cc1cc(cc(c1)OC)OC)C[C@]13CN(C1)C(=O)NC(C)C | inactive |
